Assay [1] is described as follows: Human pregnane X receptor (PXR) small molecule agonists, qHTS cell viability counter screen (AID 1346977). Further: nearly all actives have a fitted effect of over 50% in size. The method in brief:
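After a 5hr pre-incubation, PXR-Luc HepG2 cells received compounds plus positive control in DMSO and were kept 24hr at 37C. Cell viability was quantified by fluorescence from CellTiter-Fluor added for the final hour.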
In general terms: qHTS replaces the single test concentration by a dilution series.

The nature of assay [2]: Caspase-3/7 induction in HepG2 cells by small molecules, qHTS assay (AID 1346978). Further: nearly all actives have a fitted effect of over 15% in size. In a few lines:
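Caspase-3/7 induction was measured by Caspase-Glo 3/7 luminescence (30 min, room temperature) after a 17 hr compound exposure of wild-type HepG2 cells seeded at 2,000 per well and pre-incubated 5 hr.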

A short description of assay [3]: Caspase-3/7 induction in CHO-K1 cells by small molecules, qHTS cell viability counter screen (AID 1346979). Further: nearly all actives have a fitted effect of over 35% in size. The method in brief:
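Multiplexed with Caspase-Glo 3/7 in CHO-K1 cells, this counter screen added CellTiter-Fluor after 16hr of compound exposure and recorded fluorescence 1hr later.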

Assay [4] in a line: Caspase-3/7 induction in CHO-K1 cells by small molecules, qHTS assay (AID 1346980). Further: nearly all actives have a fitted effect of over 15% in size. In a few lines:
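Luminescent Caspase-Glo 3/7 read (30min, room temperature) quantified apoptosis induction. Cells were wild-type CHO-K1, treated with compound for 17hr at 37 C and 5% CO2.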

The nature of assay [5]: Caspase-3/7 induction in HepG2 cells by small molecules, qHTS cell viability counter screen (AID 1346981). Further: series mostly up to about 92 µM; nearly all actives have a fitted effect of over 30% in size. The method in brief: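 In this quantitative HTS counter screen, compounds delivered in DMSO were left on unmodified HepG2 cells for 16 hr at 37 C. Viability was then determined fluorometrically with CellTiter-Fluor, in parallel with caspase-3/7 induction in the same wells.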

Assay [6] concerns the target Nuclear receptor subfamily 1 group I member 2 (Homo sapiens) (UniProt O75469). Nature of the assay: Human pregnane X receptor (PXR) small molecule agonists, qHTS assay (AID 1346982). Further: nearly all actives have a fitted effect of over 35% in size. In a few lines: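 Reporter HepG2 cells expressing PXR-Luc are cultured in charcoal-stripped FBS (5%), treated with compounds for 24 hr at 37 C, and assayed by ONE-Glo luminescence after 30 min at room temperature.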

Assay [7] concerns the target Cytochrome P450 2D6 (Homo sapiens) (UniProt P10635). Nature of the assay: Cytochrome P450 Family 2 Subfamily D Member 6 (CYP2D6) small molecule antagonists: luciferase reporter qHTS assay (AID 1671196). Further: series mostly up to about 120 µM; nearly all actives have a fitted effect of over 50% in size. The method in brief: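 Test chemicals meet CYP2D6 plus proluciferin substrate (10 min, RT); NADPH regenerating solution then drives turnover for 1 h. Detection reagent halts the reaction; luminescence measured after 20 min.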

Assay [8] deals with Cytochrome P450 2C19 (Homo sapiens) (UniProt P33261). Nature of the assay: Cytochrome P450 Family 2 Subfamily C Member 19 (CYP2C19) small molecule antagonists: luciferase reporter qHTS assay (AID 1671197). Further: series mostly up to about 120 µM; nearly all actives have a fitted effect of over 65% in size. The method in brief: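 Luminescent readout of CYP2C19 activity: luciferin product detected 20 min after adding detection reagent. Before that, compound and enzyme-substrate mix preincubated 10 min at room temperature; NADPH-regenerating system started a 1 h, 37C reaction. Ketoconazole as positive control.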

The target of assay [9] is Cytochrome P450 2C9 (Homo sapiens) (UniProt P11712). Nature of the assay: Cytochrome P450 Family 2 Subfamily C Member 9 (CYP2C9) small molecule antagonists: luciferase reporter qHTS assay (AID 1671198). Further: nearly all actives have a fitted effect of over 50% in size. Further: potency means the concentration at half of the fitted maximal effect. In a few lines: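 Enzyme-substrate mix preincubated with compound 10 min at room temperature; reaction started with NADPH regeneration solution, 1 h 37C. Luminescent luciferin product read after 20 min detection reagent.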

The target in assay [10] is Cytochrome P450 1A2 (Homo sapiens) (UniProt P05177). The experiment in a line: Cytochrome P450 Family 1 Subfamily A Member 2 (CYP1A2) small molecule antagonists: luciferase reporter qHTS assay (AID 1671199). Further: nearly all actives have a fitted effect of over 50% in size. Further: potency means the concentration at half of the fitted maximal effect. The method in brief: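 Steps: enzyme-substrate mix dispensed; test compounds and furafylline control pinned in; 10 min room temperature; NADPH regeneration solution added, 1 h; reaction stopped with luciferin detection reagent; luminescence read after 20 min.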

The target in assay [11] is Voltage-gated inwardly rectifying potassium channel KCNH2 (Homo sapiens) (UniProt Q12809). Nature of the assay: Human Ether-a-go-go-Related Gene (hERG) channel small molecule antagonists: fluorescence cell-based qHTS assay (AID 1671200). The method in brief:
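Cell line hERG-U2OS; dye FluxOR II, 1 h RT dark; Tl+ stimulus; ex 480/em 540 nm, read each second for 2 min.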

For assay [12], the target named is Cytochrome P450 3A4 (Homo sapiens) (UniProt P08684). The experiment in a line: Cytochrome P450 Family 3 Subfamily A Member 4 (CYP3A4) small molecule antagonists: luciferase reporter qHTS assay (AID 1671201). The method in brief: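 Room-temperature assay throughout: 10 min compound–enzyme/substrate preincubation, 1 h reaction after NADPH regeneration solution, 20 min detection. Luciferin formed from proluciferin substrate is quantified by luminescence.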

The target of assay [13] is Nuclear receptor subfamily 1 group I member 2 (Rattus norvegicus) (UniProt Q9R1A7). The experiment in a line: Rat pregnane X receptor (rPXR) activation by small molecules, qHTS assay (AID 1346983). Further: nearly all actives have a fitted effect of over 20% in size. Conditions: rPXR luciferase reporter cells, One-Glo luminescence, 24 h; max activation: hits give high values. In a few lines:
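Luminescent readout (One-Glo luciferase, 30 min room temperature) followed 24 hr compound treatment at 37 C of rPXR cells plated 2,000 per well and preincubated 5hr; qHTS format with compounds delivered in DMSO.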

Assay [14] deals with Nuclear receptor subfamily 1 group I member 2 (Homo sapiens) (UniProt O75469). Nature of the assay: Human pregnane X receptor (PXR) activation by small molecules, qHTS assay (AID 1346985). Further: nearly all actives have a fitted effect of over 40% in size. In a few lines:
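DPX-2 cells (HepG2 co-transfected with a PXR response element and a CYP3A4-promoter luciferase construct) were seeded at 2,000 per well, rested 5 hr at 37C, then exposed to DMSO-dissolved compounds for 24 hr. Activation was read as luciferase luminescence.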

For assay [15] the target is unchanged. The experiment in a line: CYP3A4 induction through human pregnane X receptor (PXR) by small molecules, qHTS assay (AID 1346984). Further: nearly all actives have a fitted effect of over 40% in size. In a few lines:
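Induction measured in HepG2-based DPX-2 cells co-expressing human PXR and a CYP3A4 promoter-driven luciferase. After a 24-hour compound exposure, cells received CYP3A4 luciferin substrate at 3uM final for 3 hours, and light output was then recorded.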

Unmarked numbers belong to inactive results. Records with an inconclusive call do not appear. Calls of active or inactive are those of the source. The call rests on the fitted dose curve; in most records, active means well fitted curve in the direction sought with a large enough effect in the repeat runs; inconclusive means weak or mixed curves; inactive means no such curve, though single readings can be large; an effect the other way counts as inactive or inconclusive. Where a SMILES comes first, the peptide text is derived from it. [ ]: non-standard residue; d: D form. pGlu = O=C1CC[C@@H](C(=O)O)N1
On the % scale 0 is the no-effect control and ±100 the full control effect.

Chain of Cytochrome P450 2C9 (Homo sapiens) (P11712 whole entry, looked up): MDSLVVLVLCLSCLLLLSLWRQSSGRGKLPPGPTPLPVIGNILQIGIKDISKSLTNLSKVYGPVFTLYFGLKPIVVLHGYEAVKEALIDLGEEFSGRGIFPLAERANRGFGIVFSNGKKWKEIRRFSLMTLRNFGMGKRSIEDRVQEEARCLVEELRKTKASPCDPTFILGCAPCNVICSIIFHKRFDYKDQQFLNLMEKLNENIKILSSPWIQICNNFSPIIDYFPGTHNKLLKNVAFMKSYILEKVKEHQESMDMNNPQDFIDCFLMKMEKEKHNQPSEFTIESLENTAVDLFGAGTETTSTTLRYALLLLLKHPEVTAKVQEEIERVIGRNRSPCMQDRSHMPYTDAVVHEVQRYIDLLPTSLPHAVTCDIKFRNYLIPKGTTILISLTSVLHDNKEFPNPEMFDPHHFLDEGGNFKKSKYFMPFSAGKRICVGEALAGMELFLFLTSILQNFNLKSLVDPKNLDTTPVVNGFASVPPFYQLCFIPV
Chain of Cytochrome P450 2C19 (Homo sapiens) (P33261 whole entry, looked up): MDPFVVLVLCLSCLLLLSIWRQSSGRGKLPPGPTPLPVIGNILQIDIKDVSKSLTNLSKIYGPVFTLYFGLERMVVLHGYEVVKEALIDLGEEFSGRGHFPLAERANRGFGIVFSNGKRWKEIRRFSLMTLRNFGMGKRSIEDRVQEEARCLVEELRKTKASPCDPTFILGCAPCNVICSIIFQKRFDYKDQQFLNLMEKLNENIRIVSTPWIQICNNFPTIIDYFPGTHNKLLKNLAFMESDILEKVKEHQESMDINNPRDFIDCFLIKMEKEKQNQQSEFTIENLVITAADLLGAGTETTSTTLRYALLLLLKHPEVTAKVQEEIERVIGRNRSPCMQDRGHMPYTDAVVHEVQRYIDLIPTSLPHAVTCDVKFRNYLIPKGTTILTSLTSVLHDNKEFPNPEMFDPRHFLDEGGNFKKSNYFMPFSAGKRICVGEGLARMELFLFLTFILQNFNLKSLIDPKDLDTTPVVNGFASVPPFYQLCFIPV
Chain of Cytochrome P450 3A4 (Homo sapiens) (P08684 whole entry, looked up): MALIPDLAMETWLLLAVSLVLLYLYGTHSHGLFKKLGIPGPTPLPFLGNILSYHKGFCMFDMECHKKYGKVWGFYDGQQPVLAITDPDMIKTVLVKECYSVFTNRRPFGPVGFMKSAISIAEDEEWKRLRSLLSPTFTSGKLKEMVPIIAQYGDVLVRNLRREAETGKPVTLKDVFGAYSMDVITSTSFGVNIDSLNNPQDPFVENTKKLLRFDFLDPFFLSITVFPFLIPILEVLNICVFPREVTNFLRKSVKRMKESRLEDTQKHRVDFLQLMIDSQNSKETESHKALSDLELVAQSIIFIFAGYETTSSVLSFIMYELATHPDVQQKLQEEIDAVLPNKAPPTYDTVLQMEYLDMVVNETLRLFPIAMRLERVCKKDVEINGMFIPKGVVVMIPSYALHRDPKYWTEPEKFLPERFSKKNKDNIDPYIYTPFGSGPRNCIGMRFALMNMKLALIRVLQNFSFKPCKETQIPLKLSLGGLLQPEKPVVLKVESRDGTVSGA
Chain of Nuclear receptor subfamily 1 group I member 2 (Homo sapiens) (O75469 whole entry, looked up): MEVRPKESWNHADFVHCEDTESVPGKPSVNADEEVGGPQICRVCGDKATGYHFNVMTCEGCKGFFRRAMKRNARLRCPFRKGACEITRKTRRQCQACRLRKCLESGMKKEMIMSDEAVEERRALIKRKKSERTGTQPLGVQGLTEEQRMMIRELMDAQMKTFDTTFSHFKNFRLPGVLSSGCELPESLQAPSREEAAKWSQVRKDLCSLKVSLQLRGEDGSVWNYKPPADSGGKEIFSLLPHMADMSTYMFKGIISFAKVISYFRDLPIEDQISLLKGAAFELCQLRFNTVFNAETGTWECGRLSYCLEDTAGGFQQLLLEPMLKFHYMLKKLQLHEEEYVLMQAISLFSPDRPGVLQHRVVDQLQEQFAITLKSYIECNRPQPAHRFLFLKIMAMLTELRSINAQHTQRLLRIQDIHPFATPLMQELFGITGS
Chain of Voltage-gated inwardly rectifying potassium channel KCNH2 (Homo sapiens) (Q12809 whole entry, looked up): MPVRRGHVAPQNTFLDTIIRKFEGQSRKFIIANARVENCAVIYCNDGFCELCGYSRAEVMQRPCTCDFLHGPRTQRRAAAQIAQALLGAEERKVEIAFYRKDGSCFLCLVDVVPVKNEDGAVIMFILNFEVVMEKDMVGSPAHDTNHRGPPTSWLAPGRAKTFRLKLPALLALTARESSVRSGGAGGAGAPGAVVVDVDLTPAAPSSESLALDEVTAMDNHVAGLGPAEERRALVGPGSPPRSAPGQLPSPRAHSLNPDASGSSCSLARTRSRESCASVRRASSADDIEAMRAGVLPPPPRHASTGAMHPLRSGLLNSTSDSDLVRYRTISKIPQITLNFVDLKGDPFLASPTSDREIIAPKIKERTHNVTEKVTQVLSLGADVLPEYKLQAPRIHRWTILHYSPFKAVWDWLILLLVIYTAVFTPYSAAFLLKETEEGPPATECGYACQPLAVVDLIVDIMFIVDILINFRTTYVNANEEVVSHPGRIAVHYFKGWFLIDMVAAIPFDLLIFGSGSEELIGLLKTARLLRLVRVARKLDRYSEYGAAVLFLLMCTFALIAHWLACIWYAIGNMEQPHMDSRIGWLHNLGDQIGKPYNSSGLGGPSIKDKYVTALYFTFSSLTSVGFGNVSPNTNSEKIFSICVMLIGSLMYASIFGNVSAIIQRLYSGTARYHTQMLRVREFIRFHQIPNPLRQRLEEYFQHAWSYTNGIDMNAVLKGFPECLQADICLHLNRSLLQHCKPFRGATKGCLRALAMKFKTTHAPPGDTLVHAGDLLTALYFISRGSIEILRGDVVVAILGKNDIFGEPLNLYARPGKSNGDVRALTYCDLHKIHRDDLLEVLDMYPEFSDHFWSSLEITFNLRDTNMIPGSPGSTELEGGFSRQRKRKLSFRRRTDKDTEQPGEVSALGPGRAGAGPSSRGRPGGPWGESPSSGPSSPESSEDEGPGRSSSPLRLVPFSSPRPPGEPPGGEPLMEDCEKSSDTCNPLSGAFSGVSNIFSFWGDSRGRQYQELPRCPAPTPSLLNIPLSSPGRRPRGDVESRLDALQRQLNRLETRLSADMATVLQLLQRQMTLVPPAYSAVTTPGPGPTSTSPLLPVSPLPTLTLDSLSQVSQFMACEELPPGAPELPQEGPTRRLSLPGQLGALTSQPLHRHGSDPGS
Chain of Cytochrome P450 2D6 (Homo sapiens) (P10635 whole entry, looked up): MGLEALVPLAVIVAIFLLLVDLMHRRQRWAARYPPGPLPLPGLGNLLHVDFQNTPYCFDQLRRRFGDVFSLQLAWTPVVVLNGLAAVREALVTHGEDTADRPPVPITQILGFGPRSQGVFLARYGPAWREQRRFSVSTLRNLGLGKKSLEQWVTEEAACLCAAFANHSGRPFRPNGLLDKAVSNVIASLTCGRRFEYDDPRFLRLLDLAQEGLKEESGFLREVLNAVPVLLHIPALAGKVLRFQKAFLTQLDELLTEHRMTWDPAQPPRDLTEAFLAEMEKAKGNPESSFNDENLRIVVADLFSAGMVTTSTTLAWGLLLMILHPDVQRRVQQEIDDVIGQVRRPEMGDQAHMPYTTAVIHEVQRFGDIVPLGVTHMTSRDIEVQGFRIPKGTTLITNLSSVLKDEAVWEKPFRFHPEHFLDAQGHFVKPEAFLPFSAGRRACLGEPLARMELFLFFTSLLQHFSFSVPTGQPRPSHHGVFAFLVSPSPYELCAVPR
Chain of Cytochrome P450 1A2 (Homo sapiens) (P05177 whole entry, looked up): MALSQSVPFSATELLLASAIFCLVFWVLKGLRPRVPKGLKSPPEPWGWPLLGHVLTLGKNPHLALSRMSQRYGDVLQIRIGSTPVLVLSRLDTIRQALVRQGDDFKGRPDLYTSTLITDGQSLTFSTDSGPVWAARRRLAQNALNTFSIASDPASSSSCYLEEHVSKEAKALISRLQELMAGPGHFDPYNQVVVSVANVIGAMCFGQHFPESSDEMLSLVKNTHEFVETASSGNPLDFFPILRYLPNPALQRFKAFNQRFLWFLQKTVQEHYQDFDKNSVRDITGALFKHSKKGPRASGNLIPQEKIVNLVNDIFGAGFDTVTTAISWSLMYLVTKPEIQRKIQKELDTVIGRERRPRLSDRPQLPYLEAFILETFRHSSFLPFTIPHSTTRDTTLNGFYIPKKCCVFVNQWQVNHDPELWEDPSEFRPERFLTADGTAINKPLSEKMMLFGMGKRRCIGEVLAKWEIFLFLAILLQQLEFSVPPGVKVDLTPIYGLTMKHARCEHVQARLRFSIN
Chain of Nuclear receptor subfamily 1 group I member 2 (Rattus norvegicus) (Q9R1A7 whole entry, looked up): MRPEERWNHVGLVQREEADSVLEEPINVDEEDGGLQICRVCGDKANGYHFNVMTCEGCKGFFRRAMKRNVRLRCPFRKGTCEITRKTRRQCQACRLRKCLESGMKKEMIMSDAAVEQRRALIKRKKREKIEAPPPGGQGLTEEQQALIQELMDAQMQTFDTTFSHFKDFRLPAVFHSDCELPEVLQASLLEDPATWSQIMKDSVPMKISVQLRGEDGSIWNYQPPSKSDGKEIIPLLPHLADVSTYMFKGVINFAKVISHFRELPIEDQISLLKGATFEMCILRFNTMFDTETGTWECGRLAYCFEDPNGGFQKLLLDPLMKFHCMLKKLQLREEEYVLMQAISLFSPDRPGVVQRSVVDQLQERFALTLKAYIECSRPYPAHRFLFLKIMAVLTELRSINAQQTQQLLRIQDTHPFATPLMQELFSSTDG

Regarding `Cc1coc2ccccc2c1=O`, the Potency entry in assay [1], in assay [3], in assay [5], in assay [6], in assay [7] and in [8] was “inactive” each time. The Potency result in assay [9], in assay [11] and in [12] was “inactive” in each case. The result in [2] and in assay [4] was inactive. Also, the Potency in assay [10] was 15.5 µM (active).
Consider `CCO[Si](OCC)(OCC)c1ccccc1`, for which the Potency entry in [1], in assay [3], in [5], in assay [6], in assay [7] and in assay [8] was “inactive” each time. In addition, the Potency entry in assay [9], in [10] and in assay [11] was “inactive” each time. Further, the outcome in assay [2] and in assay [4] was inactive.
For the compound `Cc1ccc(-c2ncc(Cl)cc2-c2ccc(S(C)(=O)=O)cc2)cn1`, the Potency result in assay [1], in [3], in assay [5], in [6], in assay [14] and in [8] was “inactive” in each case. In addition, the Potency result in assay [10] and in assay [11] was “inactive” each time. Moreover, the outcome in assay [2] and in assay [4] was inactive. Further, the max activation in assay [13] was 7.56%. Besides, the Potency in assay [9] was 17.4 µM (active).
In the case of `CC(=O)NC(=O)c1ccccc1O`, the Potency entry in assay [1], in [3], in assay [5], in assay [6], in assay [15] and in [14] was “inactive” throughout. Further, the Potency entry in assay [7], in [8], in assay [11] and in assay [12] was “inactive” each time. For the same compound, the call in assay [2] and in [4] was inactive. The max activation in assay [13] was -2.9%.
For `CN(C)C(=O)Oc1cccc([N+](C)(C)C)c1`, the Potency entry in assay [1], in assay [3], in assay [5], in assay [6], in [15] and in [14] was “inactive” in each case. In addition, the Potency entry in [7], in assay [8], in [9], in assay [10], in [11] and in [12] was “inactive” in each case. The outcome in assay [2] and in [4] was inactive. The max activation in assay [13] is -2.37%.
Take `CCOC(=O)OC(C)OC1=C(C(=O)Nc2ccccn2)N(C)S(=O)(=O)c2ccccc21` (centres undefined): the Potency entry in assay [1], in [3], in assay [5], in assay [6], in assay [15] and in assay [14] was “inactive” in each case. Besides, the Potency entry in assay [7], in assay [10], in assay [11] and in [12] was “inactive” in each case. The call in assay [2] and in assay [4] was inactive. For the same compound, in [13], the max activation was -2.57%.
As to `CCNC(=O)[C@@H]1CCCN1C(=O)[C@H](CCCN=C(N)N)NC(=O)[C@H](CC(C)C)NC(=O)CNC(=O)[C@H](Cc1ccc(O)cc1)NC(=O)[C@H](CO)NC(=O)[C@H](Cc1c[nH]c2ccccc12)NC(=O)[C@H](Cc1cnc[nH]1)NC(=O)[C@@H]1CCC(=O)N1` ([pGlu]HWSYGLRP-NHEt), the Potency result in assay [1], in assay [3], in assay [5], in [6], in assay [7] and in assay [8] was “inactive” each time. Further, the Potency result in [9], in [10] and in assay [11] was “inactive” throughout. In addition, the outcome in assay [2] and in assay [4] was inactive.
For `CC(=O)Oc1cccc(C)c1`, the Potency result in assay [1], in assay [3], in assay [5], in [6], in assay [15] and in assay [14] was “inactive” each time. The Potency entry in assay [7], in [8], in [9], in assay [10], in assay [11] and in [12] was “inactive” throughout. Moreover, the compound was classed as inactive in assay [2] and in assay [4]. Besides, the max activation in assay [13] was -3.04%.
As to `C=CCCC(=O)O`, the Potency entry in assay [1], in assay [3], in assay [5], in [6], in assay [7] and in assay [8] was “inactive” in each case. For the same compound, the Potency result in assay [9], in [10], in assay [11] and in assay [12] was “inactive” each time. The compound was called inactive in assay [2] and in assay [4].
On to `CC[N+](CC)(CC)CCOc1cccc(OCC[N+](CC)(CC)CC)c1OCC[N+](CC)(CC)CC`, for which the Potency result in [1], in [3], in [5], in [6], in assay [15] and in assay [14] was “inactive” each time. For the same compound, the Potency result in assay [7], in [8], in [9], in assay [10], in assay [11] and in [12] was “inactive” throughout. Besides, the result in [2] and in [4] was inactive. For the same compound, the max activation in assay [13] was -1.52%.

Values taken from PubChem BioAssay (Tox21).
